Data taken from PubChem BioAssay (NCATS).
Results filed as inconclusive are left out. Activity calls are given as the source filed them. The call rests on the fitted dose curve; in most records, active means well fitted cell-killing curve with a large enough effect; inconclusive means small, poorly fitted or top-dose-only effect, or effect the other way; inactive means flat fitted curve, though single readings scatter.

What was measured:
Experiment in all cases: Primary qHTS to identify gynecologic anti-cancer compounds using libraries of approved drugs and bioactive compounds (AID 1345084); further: nearly all actives have a fitted effect of over 55% in size
Es-2 = conditions: Gynecologic cancer cell panel viability, ATPlite luminescence, 48 h; series mostly up to 57.5 µM
Method in brief: (§1)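 Cytotoxicity screen measuring ATP content by luciferase luminescence. Each compound is applied at five concentrations for 48 h at 37 C with 5% CO2.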

HeLa = conditions: Gynecologic cancer cell panel viability, ATPlite luminescence, 48 h; series mostly up to 57.5 µM
Method in brief: as §1

Hek293T = conditions: Gynecologic cancer cell panel viability, ATPlite luminescence, 48 h, control line for the selectivity index; series mostly up to 57.5 µM
Method in brief: as §1

JEG-3 = conditions: Gynecologic cancer cell panel viability, ATPlite luminescence, 48 h; series mostly up to 57.5 µM
Method in brief: as §1

OV90 = conditions: Gynecologic cancer cell panel viability, ATPlite luminescence, 48 h; series mostly up to 57.5 µM
Method in brief: as §1

PA-1 = conditions: Gynecologic cancer cell panel viability, ATPlite luminescence, 48 h; series mostly up to 57.5 µM
Method in brief: as §1

SKOV3 = conditions: Gynecologic cancer cell panel viability, ATPlite luminescence, 48 h; series mostly up to 57.5 µM
Method in brief: as §1

Tov-21-G = conditions: Gynecologic cancer cell panel viability, ATPlite luminescence, 48 h; series mostly up to 57.5 µM
Method in brief: as §1

Tov112D = conditions: Gynecologic cancer cell panel viability, ATPlite luminescence, 48 h; series mostly up to 57.5 µM
Method in brief: as §1
On the % scale 0 is the no-effect control and ±100 the full control effect.

COc1cc([C@H]2OC[C@@H]3[C@@H](c4ccc(O[C@@H]5O[C@H](CO)[C@@H](O)[C@H](O)[C@H]5O)c(OC)c4)OC[C@]23O)ccc1O
inactive: Potency (Es-2) | Potency (HeLa) | Potency (Hek293T) | Potency (JEG-3) | Potency (OV90) | Potency (PA-1) | Potency (SKOV3) | Potency (Tov-21-G) | Potency (Tov112D)

CC(=C/C(=O)O)/C=C/[C@]1(O)[C@@]2(C)CO[C@]1(C)C[C@H](O[C@@H]1O[C@H](CO)[C@@H](O)[C@H](O)[C@H]1O)C2
inactive: Potency (Es-2) | Potency (HeLa) | Potency (Hek293T) | Potency (JEG-3) | Potency (OV90) | Potency (PA-1) | Potency (SKOV3) | Potency (Tov-21-G) | Potency (Tov112D)

C(#Cc1cccc(CN2CCOCC2)c1)CCN1CCCCC1
inactive: Potency (Es-2) | Potency (HeLa) | Potency (Hek293T) | Potency (JEG-3) | Potency (OV90) | Potency (PA-1) | Potency (SKOV3) | Potency (Tov-21-G) | Potency (Tov112D)

COc1ccc(/C=C/C(=O)O[C@@H]2[C@@H](OC(C)=O)[C@@H](OC(C)=O)[C@H](O[C@H]3[C@@H]4C=CO[C@@H](O[C@@H]5O[C@H](CO)[C@@H](O)[C@H](O)[C@H]5O)[C@@H]4[C@@]4(CO)O[C@@H]34)O[C@H]2C)cc1O
inactive: Potency (Es-2) | Potency (HeLa) | Potency (Hek293T) | Potency (JEG-3) | Potency (OV90) | Potency (PA-1) | Potency (SKOV3) | Potency (Tov-21-G) | Potency (Tov112D)

O=c1ccn([C@@H]2O[C@H](CO)[C@@H](O)[C@H]2O)c(=O)[nH]1
inactive: Potency (Es-2) | Potency (HeLa) | Potency (Hek293T) | Potency (JEG-3) | Potency (OV90) | Potency (PA-1) | Potency (SKOV3) | Potency (Tov-21-G) | Potency (Tov112D)

CC1(C)CCC(C)(C)c2cc([C@@H](O)C(=O)Nc3ccc(C(=O)O)cc3F)ccc21
inactive: Potency (Es-2) | Potency (HeLa) | Potency (Hek293T) | Potency (JEG-3) | Potency (OV90) | Potency (PA-1) | Potency (SKOV3) | Potency (Tov-21-G) | Potency (Tov112D)

CC(C)c1cc2c(c(O)c1O[C@@H]1O[C@H](CO)[C@@H](O)[C@H](O)[C@H]1O)CC1(O)CCC(O)C(C)(C)C1CC2 (stereo partly specified)
inactive: Potency (Es-2) | Potency (HeLa) | Potency (Hek293T) | Potency (JEG-3) | Potency (OV90) | Potency (PA-1) | Potency (SKOV3) | Potency (Tov-21-G) | Potency (Tov112D)

COc1cc(C/C(=C/NC(C)=O)N(CC(=O)Cc2ccccc2)C(C)=O)cc2c1OCO2
inactive: Potency (Es-2) | Potency (HeLa) | Potency (Hek293T) | Potency (JEG-3) | Potency (OV90) | Potency (PA-1) | Potency (SKOV3) | Potency (Tov-21-G) | Potency (Tov112D)

O=C(O[C@H]1[C@@H]2C[C@@H]3OC[C@@](O)([C@H]2[C@H](O[C@@H]2O[C@H](CO)[C@@H](O)[C@H](O)[C@H]2O)O3)[C@@H]1O)c1ccccc1
inactive: Potency (Es-2) | Potency (HeLa) | Potency (Hek293T) | Potency (JEG-3) | Potency (OV90) | Potency (PA-1) | Potency (SKOV3) | Potency (Tov-21-G) | Potency (Tov112D)

NC(=O)c1ccc(OCC2NC(=O)C3CCCN3C2=O)cc1 (stereo unspecified)
inactive: Potency (Es-2) | Potency (HeLa) | Potency (Hek293T) | Potency (JEG-3) | Potency (OV90) | Potency (PA-1) | Potency (SKOV3) | Potency (Tov-21-G) | Potency (Tov112D)

COc1cc([C@@H]2Oc3c(OC)cc(CCCO)cc3[C@@H]2CO[C@@H]2O[C@H](CO)[C@@H](O)[C@H](O)[C@H]2O)ccc1O
inactive: Potency (Es-2) | Potency (HeLa) | Potency (Hek293T) | Potency (JEG-3) | Potency (OV90) | Potency (PA-1) | Potency (SKOV3) | Potency (Tov-21-G) | Potency (Tov112D)

C/C(=C/CCC(CO)C1CCC2(C)C3CCC4C(C)(C)C(OC5OC(CO)C(O)C(O)C5O)CC(O)C45CC35CCC12C)COC1OC(CO)C(O)C(O)C1O (stereo unspecified)
inactive: Potency (Es-2) | Potency (HeLa) | Potency (Hek293T) | Potency (JEG-3) | Potency (OV90) | Potency (PA-1) | Potency (SKOV3) | Potency (Tov-21-G) | Potency (Tov112D)

COC(=O)C1=CO[C@@H](O[C@@H]2O[C@H](COC(=O)/C=C/c3cc(OC)c(O)c(OC)c3)[C@@H](O)[C@H](O)[C@H]2O)[C@@H]2C(CO)=CC[C@H]12
inactive: Potency (Es-2) | Potency (HeLa) | Potency (Hek293T) | Potency (JEG-3) | Potency (OV90) | Potency (PA-1) | Potency (SKOV3) | Potency (Tov-21-G) | Potency (Tov112D)

CC(=O)O[C@H]1CC[C@@]2(CI)C(=CC[C@@H]3[C@@H]2CC[C@]2(C)[C@@H]([C@H](C)CCCC(C)C)CC[C@@H]32)C1
inactive: activity change, negative = cytotoxicity (Es-2) -1.33% [at 11.6 µM] | activity change, negative = cytotoxicity (HeLa) 10.9% [at 11.6 µM] | activity change, negative = cytotoxicity (Hek293T) 4.14% [at 11.6 µM] | activity change, negative = cytotoxicity (JEG-3) -2.55% [at 11.6 µM] | activity change, negative = cytotoxicity (OV90) -2.38% [at 11.6 µM] | activity change, negative = cytotoxicity (PA-1) 22.4% [at 11.6 µM] | activity change, negative = cytotoxicity (SKOV3) 5.27% [at 11.6 µM] | activity change, negative = cytotoxicity (Tov-21-G) 10.3% [at 11.6 µM] | activity change, negative = cytotoxicity (Tov112D) 11.8% [at 11.6 µM]
